Assay results as given in PubChem BioAssay (NCI).
The panel holds about 83,000 compounds, 20% with a hit somewhere; the sample as a whole holds those more often.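 For each line, cells grew in 96-well plates with the test compound present at a single concentration for 48 hours.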 Calls of active or inactive are those of the source. How the source made its calls: active means growth percent below 10; inactive means the rest.

Key:
Assay in all cases: NCI-60 one-dose screen, 48 h (100 = growth as untreated, 0 = no growth, -100 = all killed)
Conditions in all cases: 10 µM unless noted
HT29 colon = tested on: HT29 colon
SNB-75 CNS = tested on: SNB-75 CNS
SNB-19 CNS = tested on: SNB-19 CNS
SK-MEL-5 melanoma = tested on: SK-MEL-5 melanoma
LOX IMVI melanoma = tested on: LOX IMVI melanoma
SK-MEL-28 melanoma = tested on: SK-MEL-28 melanoma
SK-MEL-2 melanoma = tested on: SK-MEL-2 melanoma
PC-3 prostate = tested on: PC-3 prostate
UACC-62 melanoma = tested on: UACC-62 melanoma
U251 CNS = tested on: U251 CNS

Measured: growth

O=C(NCCc1ccccc1)C1CCC(=O)N1Cc1ccc(Br)cc1 (stereo unspecified)
inactive: HT29 colon 85.6% | SNB-75 CNS 100% | SNB-19 CNS 96.7% | SK-MEL-5 melanoma 101% | LOX IMVI melanoma 97.8% | SK-MEL-28 melanoma 99.7% | SK-MEL-2 melanoma 96.1%

CN(C)c1cccc2c(S(=O)(=O)N[C@H]3CC[C@H]4[C@@H]5CCc6cc(O)ccc6[C@H]5CC[C@]34C)cccc12
inactive: SNB-75 CNS 40.4% | SNB-19 CNS 62.5% | PC-3 prostate 16.1% | UACC-62 melanoma 49.9% | SK-MEL-28 melanoma 54.7%
active: HT29 colon 2.71%

CCN1CCN(c2cc(-c3cn[nH]c3-c3cc(C)cc(OC)c3)nc(-c3cccnc3)n2)CC1
inactive: HT29 colon 33.4% | SNB-75 CNS 75.9% | U251 CNS 48.3% | PC-3 prostate 100% | SK-MEL-5 melanoma 81.9% | UACC-62 melanoma 102% | LOX IMVI melanoma 56.7% | SK-MEL-28 melanoma 87.4% | SK-MEL-2 melanoma 93.6%

Cc1cc2c(cc1C)Nc1sc(NC(=O)CN3CCN(C)CC3)nc1C(=O)N2
inactive: HT29 colon 99.8% | SNB-75 CNS 104% | SNB-19 CNS 96.6% | PC-3 prostate 101% | UACC-62 melanoma 105% | SK-MEL-28 melanoma 108%

O=C(Oc1ccc[nH]c1=O)c1cccc(Cl)c1
inactive: HT29 colon 97.4% | SNB-75 CNS 53.2% | SNB-19 CNS 85.8% | SK-MEL-5 melanoma 99.8% | UACC-62 melanoma 95.3% | LOX IMVI melanoma 90.8% | SK-MEL-28 melanoma 127% | SK-MEL-2 melanoma 108%

O=C(/C(=N/O)S(=O)(=O)c1ccccc1)c1cccs1
inactive: HT29 colon 107% | SNB-75 CNS 92.6% | SNB-19 CNS 100% | PC-3 prostate 97.7% | UACC-62 melanoma 104%

O=C1CC(C(F)(F)F)=NN1C(=O)c1nn(-c2ccc(Cl)cc2)cc1O
inactive: HT29 colon 110% | SNB-75 CNS 74.6% | SNB-19 CNS 87.7% | SK-MEL-5 melanoma 88.4% | UACC-62 melanoma 96.4% | LOX IMVI melanoma 62.6% | SK-MEL-2 melanoma 96.9%

O=C(/C=C/c1ccc(Cl)cc1)c1ccccc1
inactive: HT29 colon 93.8% | SNB-75 CNS 109% | SNB-19 CNS 101% | PC-3 prostate 97% | SK-MEL-5 melanoma 93% | LOX IMVI melanoma 81.1% | SK-MEL-28 melanoma 113% | SK-MEL-2 melanoma 102%

CC[N+](C)(CC)CCCC(C)Nc1ccnc2cc(Cl)ccc12 (stereo unspecified)
inactive: HT29 colon 111% | SNB-75 CNS 99.8% | U251 CNS 98.8% | PC-3 prostate 98% | SK-MEL-5 melanoma 101% | UACC-62 melanoma 105% | LOX IMVI melanoma 99.7% | SK-MEL-28 melanoma 117% | SK-MEL-2 melanoma 108%

Cc1c(NCc2nnc3n(Cc4ccccc4)c(=O)c4c5c(sc4n23)CCCC5)c(=O)n(-c2ccccc2)n1C
inactive: HT29 colon 77.2% | SNB-75 CNS 98% | SNB-19 CNS 79.9% | SK-MEL-5 melanoma 81% | UACC-62 melanoma 80% | LOX IMVI melanoma 91.6% | SK-MEL-28 melanoma 103% | SK-MEL-2 melanoma 97.1%

COc1cccc(/C=C2\COc3ccc(O)c(O)c3C2=O)c1OC
inactive: HT29 colon 21.6% | SNB-75 CNS 21.8% | SNB-19 CNS 31.6% | PC-3 prostate 19.5% | SK-MEL-2 melanoma 97.3%
active: UACC-62 melanoma 8.54% | LOX IMVI melanoma -72.6%

COc1cc(NC(=O)c2cc3ccccc3cc2O)c(OC)cc1Cl
inactive: HT29 colon 64.8% | SNB-75 CNS 40.9% | SNB-19 CNS 16% | UACC-62 melanoma 24% | SK-MEL-28 melanoma 43.6%
active: SK-MEL-5 melanoma -41.9% | LOX IMVI melanoma 3.45% | SK-MEL-2 melanoma -17.2%

C=C(C[C@](O)(C(=O)/C=C/c1ccc(Cl)cc1)C(=O)OC)c1ccccc1
active: LOX IMVI melanoma -72.4%
inactive: HT29 colon 16.4% | SNB-75 CNS 75.7% | U251 CNS 28.6% | PC-3 prostate 65.4% | SK-MEL-5 melanoma 76% | UACC-62 melanoma 53.8% | SK-MEL-28 melanoma 95.4% | SK-MEL-2 melanoma 102%

CCc1[nH]nc(-c2ccc(OC)cc2)c1-c1ccccc1OCCN(CC)CC
inactive: HT29 colon 85.9% | SNB-75 CNS 60.4% | U251 CNS 96% | PC-3 prostate 76% | SK-MEL-5 melanoma 85.2% | UACC-62 melanoma 106% | LOX IMVI melanoma 80.2% | SK-MEL-28 melanoma 107% | SK-MEL-2 melanoma 95.5%

Nc1ccc(C2=Nc3cccc4cccc(c34)S2)cc1
inactive: HT29 colon 98.5% | SNB-75 CNS 71.4% | U251 CNS 91.8% | PC-3 prostate 71.6% | SK-MEL-5 melanoma 88.9% | UACC-62 melanoma 79.8% | LOX IMVI melanoma 91.8% | SK-MEL-28 melanoma 111% | SK-MEL-2 melanoma 87.5%

CCCCCCCCCCCCCCCCN=C(CC(=O)O)C(=O)O
inactive: HT29 colon 82.1% | SNB-75 CNS 91.6% | U251 CNS 101% | PC-3 prostate 91.9% | SK-MEL-5 melanoma 113% | LOX IMVI melanoma 90.5% | SK-MEL-28 melanoma 103% | SK-MEL-2 melanoma 92.8%

C=C1CC[C@@H]2[C@](C)(COC(C)=O)[C@H](OC(C)=O)CC[C@@]2(C)[C@@H]1CC(Nc1ccc(S(=O)(=O)Nc2cc(C)on2)cc1)C1=CCOC1=O (stereo partly specified)
active: HT29 colon -11% | LOX IMVI melanoma -72.7%
inactive: SNB-75 CNS 59.4% | U251 CNS 30% | PC-3 prostate 70.8% | UACC-62 melanoma 19.8% | SK-MEL-28 melanoma 38.1% | SK-MEL-2 melanoma 63%

CC(O)c1nc2c(c(=O)n(C)c(=O)n2C)n1C (stereo unspecified)
inactive: HT29 colon 113% | SNB-75 CNS 102% | U251 CNS 102% | SK-MEL-5 melanoma 104% | UACC-62 melanoma 102% | LOX IMVI melanoma 104% | SK-MEL-28 melanoma 126%

COc1ccc(C2CC(c3ccc(OC)c(OC)c3)=NN2C(=O)c2cc(OC)c(OC)c(OC)c2)c(OC)c1 (stereo unspecified)
inactive: HT29 colon 59.9% | SNB-19 CNS 91.8% | U251 CNS 80.6% | PC-3 prostate 64.3% | SK-MEL-5 melanoma 42% | UACC-62 melanoma 58% | LOX IMVI melanoma 56.6% | SK-MEL-28 melanoma 80.2% | SK-MEL-2 melanoma 68.2%

CCOC(=O)C1C(=O)OC2CCCCC21 (stereo unspecified)
inactive: HT29 colon 110% | SNB-19 CNS 97.6% | U251 CNS 101% | PC-3 prostate 107% | SK-MEL-5 melanoma 114% | UACC-62 melanoma 99.8% | LOX IMVI melanoma 105% | SK-MEL-28 melanoma 109% | SK-MEL-2 melanoma 118%

COc1ccc2c(c1)C(=O)c1c-2c(=O)n(CCCCCCC(=O)NO)c2ccccc12
inactive: SNB-75 CNS 29.7% | SK-MEL-2 melanoma 10.4%
active: HT29 colon 3.51% | U251 CNS -58.8% | PC-3 prostate -8.27% | SK-MEL-5 melanoma -85.7% | UACC-62 melanoma -55.5% | LOX IMVI melanoma -82% | SK-MEL-28 melanoma -18%

Cc1nnc(Nc2ccc(NC(=O)Nc3ccc(Cl)cc3)cc2)c2ccccc12
active: HT29 colon 2.24% | U251 CNS 5.4% | UACC-62 melanoma -34.4% | LOX IMVI melanoma -27.3% | SK-MEL-28 melanoma -11.9%
inactive: SNB-75 CNS 68.1% | PC-3 prostate 22.8% | SK-MEL-5 melanoma 52.3% | SK-MEL-2 melanoma 44%

CSc1ncc2ncn(C3OC(CO)C(O)C3O)c2n1 (stereo unspecified)
inactive: HT29 colon 108% | SNB-75 CNS 96% | U251 CNS 103% | SK-MEL-5 melanoma 129% | UACC-62 melanoma 103% | LOX IMVI melanoma 108% | SK-MEL-28 melanoma 115%

COc1ccc2nc3cc(Cl)ccc3c(Nc3cc(C(C)C)c(O)cc3C)c2c1
active: HT29 colon 5.84% | SK-MEL-5 melanoma -91%
inactive: SNB-75 CNS 63.7% | U251 CNS 19.5% | UACC-62 melanoma 65.8% | LOX IMVI melanoma 26.8% | SK-MEL-28 melanoma 71.4%

Cc1cc(C(C)(C)c2cc(C)c(O)c(CN(C)C)c2)cc(CN(C)C)c1O
inactive: HT29 colon 76.3% | SNB-75 CNS 90.1% | U251 CNS 67.8% | PC-3 prostate 80% | SK-MEL-5 melanoma 85.8% | UACC-62 melanoma 75.5% | LOX IMVI melanoma 81.8% | SK-MEL-28 melanoma 79.2% | SK-MEL-2 melanoma 101%

CCOC(=O)c1cc(-c2cccnc2)nc2c(Cl)cc(Cl)cc12
inactive: HT29 colon 88% | SNB-75 CNS 104% | U251 CNS 70.3% | SK-MEL-5 melanoma 101% | UACC-62 melanoma 95.6% | LOX IMVI melanoma 98.2% | SK-MEL-28 melanoma 129%

CCCCCCCC1(C)NC(=O)NC1=O (stereo unspecified)
inactive: HT29 colon 114% | SNB-75 CNS 84.5% | U251 CNS 99.5% | SK-MEL-5 melanoma 106% | UACC-62 melanoma 106% | LOX IMVI melanoma 103% | SK-MEL-28 melanoma 87.7%

COc1ccc2c3c(c(OCCCN(C)C)nc2c1)-c1ccc(Cl)cc1C3=O
active: HT29 colon -80.8% | U251 CNS -84.9% | PC-3 prostate -19.5% | UACC-62 melanoma -49% | LOX IMVI melanoma -93.3% | SK-MEL-28 melanoma -74.2%
inactive: SNB-75 CNS 53% | SK-MEL-5 melanoma 39.2% | SK-MEL-2 melanoma 72.5%

CCOC(=O)c1c(C)c(C(=O)OCC)n(C)c1C
inactive: HT29 colon 88.5% | SNB-75 CNS 83.6% | U251 CNS 99.5% | SK-MEL-5 melanoma 126% | UACC-62 melanoma 83.8% | LOX IMVI melanoma 103% | SK-MEL-28 melanoma 116%

O=C(/C=C/c1ccccc1Cl)c1ccc(O)cc1
inactive: HT29 colon 14.5% | SNB-75 CNS 46.7% | U251 CNS 31.4% | SK-MEL-5 melanoma 58.1% | UACC-62 melanoma 73.4% | LOX IMVI melanoma 36.2% | SK-MEL-28 melanoma 96.1%

C=C(C[C@@](O)(C(=O)Oc1ccccc1)C(=O)C1CCCCC1)c1ccccc1
inactive: HT29 colon 103% | SNB-75 CNS 72.3% | U251 CNS 95.8% | PC-3 prostate 84.2% | SK-MEL-5 melanoma 96.3% | LOX IMVI melanoma 101% | SK-MEL-28 melanoma 98% | SK-MEL-2 melanoma 105%

COc1cc(Oc2cc(-c3cccnc3)ccc2NC(=O)Nc2ccc(F)cc2F)cc(OC)c1OC
inactive: HT29 colon 105% | SNB-75 CNS 83.8% | U251 CNS 92.2% | PC-3 prostate 84.3% | SK-MEL-5 melanoma 92.6% | UACC-62 melanoma 88.9% | LOX IMVI melanoma 107% | SK-MEL-2 melanoma 112%

CN(CC(=O)N(Cc1ccc(C2CCCCC2)cc1)c1ccc(C(=O)O)cc1)S(=O)(=O)c1c(F)c(F)c(F)c(F)c1F
inactive: SNB-75 CNS 68.6% | PC-3 prostate 10.4% | SK-MEL-5 melanoma 86.6%
active: HT29 colon -22.3% | U251 CNS -25.4% | UACC-62 melanoma -7.33% | LOX IMVI melanoma -64.1% | SK-MEL-28 melanoma -51.8% | SK-MEL-2 melanoma -31.7%

CC1=CC(=O)C(C(C)=Nc2ccccc2Cl)C(=O)O1 (stereo unspecified)
inactive: HT29 colon 101% | SNB-75 CNS 83.6% | U251 CNS 103% | SK-MEL-5 melanoma 120% | UACC-62 melanoma 98% | LOX IMVI melanoma 83.6% | SK-MEL-28 melanoma 105%
